# Screens (PubChem)
# Vif-APOBEC3F blk – blocks the Vif interaction with APOBEC3F. HeLa A3F-eYFP + Vif (tagged APOBEC3F with the HIV-1 protein that degrades it), YFP fluorescence increase. Potency, µM (titrated, usually from 46.1 µM), without a hit: at the highest dose activity, negative = active. actives 0.2% (n = 390,000); note: potency is the fitted concentration of half-maximal effect; % of control where 0% means no effect; nearly all actives have a fitted effect of over 65% in size
#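 HeLa cells stably expressing A3F-eYFP plus Vif, plated and incubated overnight at 37 deg C, then exposed to compounds overnight at 37 deg C. Blocked degradation read as raised yellow fluorescence (Ex 488/Em 500-530).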
# PLK1 PBD block – inhibitors of human PLK1 polo-box domain binding | Potency, µM, for inactives: max response, negative = inhibition, hits mostly inhibitors | Plk1 PBD binding of FITC phosphopeptide, fluorescence polarization | P53350 | actives 2.8% (n = 360,000) | AID 720504; note: potency is the fitted concentration of half-maximal effect; series mostly up to about 57 µM; % is set by controls: 0 for no effect and ±100 for the full control effect; nearly all actives have a fitted effect of over 65% in size
# VDR inhibitor – blocks the human vitamin D receptor | VDR-SRC2-3 peptide fluorescence polarization, 2 h | Potency, µM, without a hit: max response, negative = inhibition, usual class: inhibitors | actives 0.93% (n = 400,000); note: potency is the fitted concentration of half-maximal effect; % is set by controls: 0 for no effect and ±100 for the full control effect
#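 Signal is fluorescence polarization, reporting how far test compounds block the interaction of VDR with the SRC2-3 coregulator peptide after a 2 h room-temperature incubation.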
# Vif-APOBEC3G blk – blocks the Vif interaction with human APOBEC3G; Q9HC16; HeLa A3G-eYFP + Vif (tagged APOBEC3G with the HIV-1 protein that degrades it), YFP fluorescence, overnight; Potency, µM (titrated, usually from 46.1 µM), for the others: at the highest dose activity, negative = active, usual class: inhibitors; actives 0.076% (n = 410,000); AID 602310; note: potency is the fitted concentration of half-maximal effect; % is set by controls: 0 for no effect and ±100 for the full control effect; nearly all actives have a fitted effect of over 60% in size
# Target sequence (Q9HC16 whole entry, looked up): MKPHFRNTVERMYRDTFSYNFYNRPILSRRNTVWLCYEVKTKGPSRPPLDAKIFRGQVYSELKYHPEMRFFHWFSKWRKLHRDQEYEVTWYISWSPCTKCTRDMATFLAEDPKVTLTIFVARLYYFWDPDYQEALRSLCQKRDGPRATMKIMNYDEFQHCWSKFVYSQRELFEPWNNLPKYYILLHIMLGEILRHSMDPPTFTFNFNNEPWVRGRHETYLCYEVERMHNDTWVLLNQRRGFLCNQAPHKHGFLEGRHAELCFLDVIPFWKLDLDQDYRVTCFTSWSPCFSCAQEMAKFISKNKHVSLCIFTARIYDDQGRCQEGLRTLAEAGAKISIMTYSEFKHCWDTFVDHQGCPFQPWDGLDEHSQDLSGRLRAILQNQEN
#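 HeLa cells stably expressing Vif and C-terminally eYFP-tagged A3G, seeded overnight at 37 deg C, then exposed to compound by pintool overnight at 37 deg C. Rise in yellow fluorescence (Ex 488/Em 500-530, Acumen) marks blocked Vif-driven A3G degradation.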
# TSHR antagonist – antagonists of human thyroid stimulating hormone receptor | activity change, negative = inhibition, % at 11.5 µM | TSHR-expressing cells, TSH-stimulated cAMP HTRF, 2 h; stronger effect = lower value | AID 504810 | actives 0.2% (n = 330,000);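 active = activity change below a set negative limit, meaning inhibition stronger than a set level, cut at about -70% in these data; inconclusive = activity change between two set negative limits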; note: % is set by controls: 0 for no effect and ±100 for the full control effect
#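 Freshly harvested TSHR cells receive pin-tooled compound, then EC80 TSH at 4nM final. After 2 hours at 37 deg C, antibody in lysis buffer and cAMP-d2 are added; 30 minutes at ambient temperature precede the HTRF read.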
# VDR inh confirm – inhibits human vitamin D receptor, primary hit validation; actives 89% (n = 840); VDR-coactivator inhibition assay, qHTS confirmation; AID 602199; Potency, µM, most hits filed as inhibitors; shares compounds with VDR inhibitor; note: potency is the fitted concentration of half-maximal effect
# VDR FP – blocks human VDR-coactivator binding in fluorescein assay; shares compounds with VDR inhibitor; VDR-coactivator binding, fluorescein fluorescence polarization; Potency, µM (doses to about 57.1 µM), for the others: at the top dose activity change, negative = inhibition, hits mostly inhibitors; actives 48% (n = 840); AID 602200; note: potency is the fitted concentration of half-maximal effect
# VDR bla reporter – confirmation of human vitamin D receptor inhibitors in reporter cells. actives 23% (n = 840). shares compounds with VDR inhibitor. VDR beta-lactamase reporter cells, FRET ratio; cells co-treated with VDR agonist LG190178. Potency, µM (titrated, usually from 46.1 µM), inactives show top-dose activity change, negative = inhibition, hits mostly inhibitors; note: potency is the fitted concentration of half-maximal effect; % is set by controls: 0 for no effect and ±100 for the full control effect
# VDR viability – cytotoxic in counter-screen for VDR inhibitors; shares compounds with VDR inhibitor; cytotoxicity counter-screen, cell viability, qHTS; Potency, µM (series often up to 48.3 µM), for inactives: at the highest dose activity change, negative = cytotoxicity, hits mostly cytotoxic; actives 18% (n = 840); AID 602204;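 note: potency is the fitted concentration of half-maximal effect; plate controls were DMSO for no effect and high-concentration cycloheximide for full effect; nearly all actives have a fitted effect of over 75% in size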
# Starred values were filed as active, the others as inactive; ? = inconclusive; . = no result shown. The list is not random: actives were taken first. Their share in the collection is about 3.1%. Unless noted, calls come from the whole dose curve; as a rule, active = well fitted curve in the direction sought with a large enough effect; inconclusive = small, poorly fitted or top-dose-only effect, or another doubt; inactive = no such curve, though single readings can be large; an effect the other way counts as inactive or inconclusive.
SMILES,Vif-APOBEC3F blk,PLK1 PBD block,VDR inhibitor,Vif-APOBEC3G blk,TSHR antagonist,VDR inh confirm,VDR FP,VDR bla reporter,VDR viability
Cc1ccc(C(C[N+](=O)[O-])n2nc(C)cc2C)cc1 (stereo not given),3.7%,16.8µM*,79.4µM*,-8.9%,5.8,13.4*,8.91µM*,?,?
COc1cccc(C(=O)C(C#N)=C(SC)SC)c1,6.0%,15µM*,39.8µM*,?,2.2,10.6*,?,?,13µM*
O=[N+]([O-])c1c(Nc2ccc(O)cc2)cc(Cl)c2nonc12,1.7%,1.68µM*,?,?,-102.1*,2.51*,2µM*,?,9.47µM*
CN(C)CCCNC(=O)C[C@H]1C[C@H](C(=O)N2CCCCC2)[C@@]2(CCc3ccccc3)c3[nH]c4cc(-c5ccco5)ccc4c3CCN2C1=O,4.0%,-10.4%,8.0%,-22.9%,6.1,.,.,.,.
CN1C(=O)C(Cl)(Cl)C(=O)c2ccccc21,-1.5%,11.9µM*,3.98µM*,-21.7%,4.2,3.36*,?,2.9%,-0.9%
O=[N+]([O-])c1ccc(S(=O)(=O)N2CCN(c3nc(-c4cccs4)nc4ccccc34)CC2)cc1,.,.,-3.0%,0.0%,.,.,.,.,.
COc1cc(C2CC(=O)N(c3ccc(C)c(Cl)c3)C3=C2C(=O)OC3)cc(OC)c1OC (stereo not given),.,.,-23.0%,.,.,.,.,.,.
CC(C)N(CCC(=O)c1ccc2ccccc2c1)Cc1ccccc1,9.2%,3.36µM*,5.01µM*,-29.6%,?,15*,7.08µM*,?,?
O=C(NNC(=S)Nc1ccc(Cl)cc1)c1ccccc1,-3.2%,-25.9%,26.1%,2.4%,7.5,.,.,.,.
O=C(/C=C/c1ccc(Br)cc1)c1ccc(NC2=NCCCS2)cc1,-2.7%,-10.9%,22.4µM*,?,17.6,15*,10µM*,?,18.4µM*
CCOC(=O)C1C(=O)CC(C)(O)C(C(=O)OCC)C1c1ccco1 (stereo not given),3.0%,3.36µM*,-21.0%,6.2%,8.8,.,.,.,.
CC(C)=CC[C@@H](O)C1=CC(=O)c2c(O)ccc(O)c2C1=O,.,.,1.78µM*,.,.,.,.,.,.
c1ccc(Nc2ncncc2-c2ccoc2)cc1,.,.,56.2µM*,.,.,.,.,.,.
CCOC(=O)c1ccc(S(=O)(=O)Nc2cc(S(=O)(=O)N3CCOCC3)ccc2O)cc1,-3.7%,5.32µM*,44.7µM*,1.4%,-30.5,8.44*,?,0.3%,2.6%
CCOC(=O)C1CCN(C(c2ccccn2)c2c(C)[nH]c3ccccc23)CC1 (stereo not given),-1.7%,11.9µM*,?,-7.5%,-8.6,.,.,.,.
CC(C)C(=O)N1CCN(c2ccc([N+](=O)[O-])cc2Cl)CC1,0.9%,-5.7%,-9.5%,2.8%,-0.5,.,.,.,.
COc1ccccc1CNC(=O)C(=O)c1cn(CC(=O)N2CCCC2)c2ccccc12,0.9%,-8.6%,0.7%,0.9%,5.6,.,.,.,.
CC(C)c1nnc(NC(=O)C2c3ccccc3Oc3ccccc32)s1,2.4%,?,-1.5%,-4.2%,-11.5,.,.,.,.
COc1ccc(CNc2ncnc3ccc(-c4c(C)noc4C)cc23)c(OC)c1,.,.,-9.6%,.,.,.,.,.,.
